Assay results as given in PubChem BioAssay AID1159580 (chemical genetic matrix, 2015).
Several values for one entry are separate records, joined by “and”; a condition that tells them apart may be missing. Identical values can stand only once. The campaign covered roughly 5,500 compounds. About 2,000 (36%) were called active. About 18% were inconclusive and are not listed. The list shows a part of the results. Values without a mark were called inactive. No stated cut-off is given here; in the data, active means normalized growth mostly below about 0.91 (no sharp cut-off); inconclusive means no clear call, values can overlap the other calls; inactive means mostly above about 0.92.

Assay: chemical genetic growth profiling, strain panel (AID 1159580);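 further: tested at 20 µM; growth read once vehicle control cultures reached saturation at 30 °C; 1 = growth at the plate median or of vehicle wells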
Details: S. cerevisiae deletion strains, growth OD

Cc1c(O)c(O)cc2c1CC=C1[C@@]2(C)CC[C@@]2(C)C3C[C@](C)(C(=O)O)CC[C@]3(C)CC[C@]12C (stereo partly specified)
normalized growth (locus YAL021C, strain ccr4, stronger effect = lower value): 0.711 (active)
normalized growth (locus YAL026C, strain drs2, stronger effect = lower value): 0.422 (active)
normalized growth (locus YAL030W, strain snc1, stronger effect = lower value): 0.541 (active)
normalized growth (locus YBL061C, strain skt5, stronger effect = lower value): 0.533 (active)
normalized growth (locus YBR009C, strain hhf1, stronger effect = lower value): 0.265 (active)
normalized growth (locus YBR021W, strain FUR4, stronger effect = lower value): 1
normalized growth (locus YBR023C, strain chs3, stronger effect = lower value): 0.471 (active)
normalized growth (locus YBR171W, strain sec66, stronger effect = lower value): 0.842 (active)
normalized growth (locus YBR229C, strain ROT2, stronger effect = lower value): 0.966
normalized growth (locus YBR231C, strain swc5, stronger effect = lower value): 0.326 (active)
normalized growth (locus YBR279W, strain paf1, stronger effect = lower value): 0.41 (active)
normalized growth (locus YCL011C, strain gbp2, stronger effect = lower value): 0.377 (active)
normalized growth (locus YCL016C, strain dcc1, stronger effect = lower value): 0.571 (active)
normalized growth (locus YCL029C, strain bik1, stronger effect = lower value): 0.947
normalized growth (locus YCL061C, strain MRC1, stronger effect = lower value): 0.635 (active)
normalized growth (locus YCL069W, strain vba3, stronger effect = lower value): 0.668 (active)
normalized growth (locus YCR088W, strain abp1, stronger effect = lower value): 0.738 (active)
normalized growth (locus YDL005C, strain med2, stronger effect = lower value): 0.413 (active)
normalized growth (locus YDL035C, strain GPR1, stronger effect = lower value): 0.872
normalized growth (locus YDL040C, strain nat1, stronger effect = lower value): 0.738 (active)
normalized growth (locus YDL074C, strain BRE1, stronger effect = lower value): 0.797
normalized growth (locus YDL101C, strain DUN1, stronger effect = lower value): 0.924
normalized growth (locus YDL185W, strain tfp1, stronger effect = lower value): 1.01
normalized growth (locus YDL192W, strain arf1, stronger effect = lower value): 0.889 (active)
normalized growth (locus YDR001C, strain nth1, stronger effect = lower value): 0.766 (active)
normalized growth (locus YDR069C, strain doa4, stronger effect = lower value): 0.459 (active)
normalized growth (locus YDR101C, strain arx1, stronger effect = lower value): 0.962
normalized growth (locus YDR137W, strain rgp1, stronger effect = lower value): 0.269 (active)
normalized growth (locus YDR150W, strain NUM1, stronger effect = lower value): 0.959
normalized growth (locus YDR159W, strain sac3, stronger effect = lower value): 0.465 (active)
normalized growth (locus YDR162C, strain NBP2, stronger effect = lower value): 0.803 (active)
normalized growth (locus YDR195W, strain ref2): 0.548 (active)
normalized growth (locus YDR297W, strain sur2, stronger effect = lower value): 0.479 (active)
normalized growth (locus YDR318W, strain mcm21, stronger effect = lower value): 0.917 (active)
normalized growth (locus YDR334W, strain swr1, stronger effect = lower value): 0.338 (active)
normalized growth (locus YDR335W, strain msn5, stronger effect = lower value): 0.698 (active)
normalized growth (locus YDR388W, stronger effect = lower value): 0.962
normalized growth (locus YDR392W, strain spt3, stronger effect = lower value): 0.125 (active)
normalized growth (locus YDR502C, strain sam2, stronger effect = lower value): 0.929
normalized growth (locus YEL003W, strain gim4, stronger effect = lower value): 0.416 (active)
normalized growth (locus YEL037C, strain rad23, stronger effect = lower value): 0.71 (active)
normalized growth (locus YEL061C, strain CIN8 (second series), stronger effect = lower value): 0.701 (active)
normalized growth (locus YEL061C, strain CIN8, stronger effect = lower value): 0.906 (active)
normalized growth (locus YER015W, strain faa2, stronger effect = lower value): 0.491 (active)
normalized growth (locus YER016W, strain bim1, stronger effect = lower value): 0.612 (active)
normalized growth (locus YER110C, stronger effect = lower value): 1
normalized growth (locus YER111C, strain swi4, stronger effect = lower value): 0.581 (active)
normalized growth (locus YER155C, strain BEM2 (second series), stronger effect = lower value): 0.348 (active)
normalized growth (locus YER155C, strain BEM2, stronger effect = lower value): 0.767 (active)
normalized growth (locus YER167W, strain BCK2, stronger effect = lower value): 0.921
normalized growth (locus YFR010W, strain ubp6, stronger effect = lower value): 0.561 (active)
normalized growth (locus YGL078C, strain dbp3, stronger effect = lower value): 0.977
normalized growth (locus YGL086W, strain mad1, stronger effect = lower value): 0.936
normalized growth (locus YGL167C, strain pmr1, stronger effect = lower value): 0.738 (active)
normalized growth (locus YGL173C, strain kem1, stronger effect = lower value): 0.31 (active)
normalized growth (locus YGL227W, strain vid30, stronger effect = lower value): 0.854 (active)
normalized growth (locus YGL240W, strain doc1, stronger effect = lower value): 0.605 (active)
normalized growth (locus YGL248W, strain PDE1, stronger effect = lower value): 0.845 (active)
normalized growth (locus YGL253W, strain hxk2, stronger effect = lower value): 0.37 (active)
normalized growth (locus YGR135W, strain pre9, stronger effect = lower value): 0.936
normalized growth (locus YGR252W, strain gcn5, stronger effect = lower value): 0.873
normalized growth (locus YHR013C, strain ard1, stronger effect = lower value): 0.203 (active)
normalized growth (locus YHR027C, strain rpn1, stronger effect = lower value): 0.45 (active)
normalized growth (locus YHR030C, strain SLT2, stronger effect = lower value): 0.947 and 0.918
normalized growth (locus YHR079C, strain IRE1 (second series), stronger effect = lower value): 0.976
normalized growth (locus YHR079C, strain IRE1, stronger effect = lower value): 0.945
normalized growth (locus YHR094C, strain hxt1, stronger effect = lower value): 0.988
normalized growth (locus YHR129C, strain ARP1, stronger effect = lower value): 0.838 (active)
normalized growth (locus YHR142W, strain chs7, stronger effect = lower value): 0.387 (active)
normalized growth (locus YHR200W, strain rpn10, stronger effect = lower value): 0.964
normalized growth (locus YIL066C, strain RNR3, stronger effect = lower value): 0.801 (active)
normalized growth (locus YIL073C, strain SPO22, stronger effect = lower value): 0.863
normalized growth (locus YIL125W, strain kgd1, stronger effect = lower value): 0.942
normalized growth (locus YIR030C, strain dcg1, stronger effect = lower value): 0.958
normalized growth (locus YJL092W, strain hpr5, stronger effect = lower value): 0.686 (active)
normalized growth (locus YJL095W, strain BCK1 (second series), stronger effect = lower value): 0.405 (active)
normalized growth (locus YJL095W, strain BCK1, stronger effect = lower value): 0.784 (active) and 0.865 (active)
normalized growth (locus YJL115W, strain asf1, stronger effect = lower value): 0.741 (active)
normalized growth (locus YJL129C, strain trk1, stronger effect = lower value): 0.482 (active)
normalized growth (locus YJL134W, strain LCB3, stronger effect = lower value): 0.967
normalized growth (locus YJL154C, strain vps35, stronger effect = lower value): 0.689 (active)
normalized growth (locus YJL164C, strain tpk1, stronger effect = lower value): 0.289 (active)
normalized growth (locus YJL166W, strain qcr8, stronger effect = lower value): 0.233 (active)
normalized growth (locus YJL168C, strain set2, stronger effect = lower value): 0.979
normalized growth (locus YJL187C, strain SWE1 (second series), stronger effect = lower value): 0.897
normalized growth (locus YJL187C, strain SWE1, stronger effect = lower value): 0.457 (active)
